Assay outcomes (PubChem BioAssay)
SSB-PriA inh – K. pneumoniae PriA-SSBct interaction inhibition. AlphaScreen SSBct-PriA binding, biotinylated peptide. inhibition, % at 33 µM. hit rate 0.6% among 430,000. AID 1272365; in the data active = inhibition mostly above about 37%, no sharp cut-off; inactive = mostly below about 20%;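 also: plate controls were negative control peptide for no effect and reference peptide for full effect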
Sa RN4220 lethal – kills Staphylococcus aureus RN4220. inhibition, % (test concentration not listed). AID 1259311. hit rate 0.33% among 330,000. S. aureus RN4220 growth, OD600, 16 h; in the data active = inhibition above about 85%;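 also: plate controls were untreated cells for no effect and reference antibiotic for full effect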
Mtb hypoxia inh – inhibitors of hypoxia-regulated fluorescent reporter in Mycobacterium tuberculosis; M. tuberculosis hypoxia-regulated fluorescent reporter, fluorescence; fluorescence inhibition, % (concentration not given with the values); hit rate 0.1% among 300,000; AID 1159583; in the data active = fluorescence inhibition mostly above about 23%, no sharp cut-off; inactive = mostly below about 17%
CCHF vOTU inh-1 – CCHFV vOTU protease inhibition. Pep-AMC fluorescence. AID 651958. inhibition, % at 11.5 µM. hit rate 0.55% among 370,000; also: 0% = vehicle wells with enzyme and 100% = no enzyme wells
ugtP null kill – kills S. aureus RN4220 lacking UgtP. S. aureus RN4220 ugtP deletion, OD600 growth, 16 h. growth inhibition, % (no concentration beside the values). hit rate 0.54% among 330,000. AID 1259309; in the data active = growth inhibition above about 68%;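 also: plate controls were untreated wells for no effect and antibiotic for full effect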
CCHF vOTU inh-2 – confirmation of CCHF virus vOTU protease inhibitors. hit rate 17% among 1,900. shares compounds with CCHF vOTU inh-1. Recombinant CCHFV vOTU, Pep-AMC fluorescence. inhibition, % at 11.5 µM. AID 686976
The depositor's hits bear a star; nt = not tested or not shown. Compounds with a hit are over-represented: about 1.4% of the library has one in this group of screens. Rule as the data show it, unless noted: active = inhibition above about 30%; inactive = the rest.

SMILES	SSB-PriA inh	Sa RN4220 lethal	Mtb hypoxia inh	CCHF vOTU inh-1	ugtP null kill	others
ON(C=C1C=Nc2ccccc21)c1ccc(Br)cc1	17	nt	nt	nt	nt
CCCN1CCCc2cc(CCNC(=O)C(=O)Nc3ccc(OC)c(OC)c3)ccc21	44	nt	nt	nt	nt
O=C(c1ccc(Br)o1)N1CCC(c2nc3ccccc3[nH]2)CC1	-3	1	-3	34*	-1	CCHF vOTU inh-2=-27
O=C(CSc1nc2ccccc2[nH]1)Nc1nc(-c2cccc(Br)c2)cs1	10	99*	1	14	99*
CCC1Sc2ccc(S(=O)(=O)Nc3ccc(OC)cc3)cc2NC1=O (centres undefined)	8	96*	5	16	93*
O=C(Nc1cccc2ccccc12)C1CCN(C(=O)NCc2ccccc2)CC1	-6	1	nt	35*	2	CCHF vOTU inh-2=4
CC(=NOCc1cccc(C(=O)O)c1)c1ccc(Cl)cc1	-9	12	5	nt	-5
CN1CCCc2cc(CCNC(=O)COc3ccccc3)ccc21	70	nt	nt	nt	nt
O=C(c1ccc(N2CCOCC2)c([N+](=O)[O-])c1)N1CCN(c2ccccc2)CC1	-1	nt	nt	7	nt
O=C(Cc1csc(Nc2ccccc2)n1)NCc1cccnc1	-9	nt	nt	nt	nt
CC(C)c1[nH]nc2c1C(c1cccc(C(F)(F)F)c1)N(c1ccccc1)C2=O (centres undefined)	nt	nt	nt	34*	nt	CCHF vOTU inh-2=3
CCCCC(=Nc1ccc(N)cc1)C1=C(O)C(C(=O)OC)C(C)(C)CC1=O (centres undefined)	14	1	19	92*	8	CCHF vOTU inh-2=8
Cc1nnc(NC(=O)CSc2ccc(-c3cccnc3)nn2)s1	-18	3	10	-6	13
O=C(Nc1ccc(F)cc1)NC1(C(=O)NCc2ccco2)CCCCC1	-3	-6	0	-1	-8
Cc1cccc(-n2c(SCC(=O)Nc3c(Cl)cccc3Cl)nnc2-c2ccc(Cl)cc2Cl)c1	-12	nt	nt	nt	nt
C[n+]1c2ccccc2nc2ccc(NCCO)cc21	21	1	nt	91*	9	CCHF vOTU inh-2=81*
COC(=O)c1ccc(COc2nc(C)cc(C)c2C#N)o1	-11	1	-3	32*	2	CCHF vOTU inh-2=-2
O=C(NCc1cc(-c2ccncc2)n(C2CCCC2)n1)c1ccc(OC(F)(F)F)cc1	-9	nt	nt	nt	nt
O=[N+]([O-])c1cc2ccccc2c(O)c1O	nt	nt	nt	83*	nt	CCHF vOTU inh-2=-20
O=C(O)CSc1cc(C(=O)c2cc(F)ccc2O)cn2c(=O)c3c(-c4ccccc4)csc3nc12	5	16	11	33*	17	CCHF vOTU inh-2=6
COc1cc(/C=N/NC(=O)c2cc[n+]([O-])cc2)ccc1O	nt	nt	nt	30*	nt	CCHF vOTU inh-2=-11
Cc1ccc(-n2cc(C(=O)NCc3ccccc3)nn2)cc1C	-6	nt	nt	nt	nt
O=[N+]([O-])c1cc(Cl)cc(/C=N/Nc2nc3ccccc3s2)c1O	nt	nt	nt	-7	nt
O=C(Nc1nc(-c2ccc(-c3ccccc3)cc2)cs1)C1=COCCO1	-3	2	0	10	-6
Cc1ccc(S(=O)(=O)Nc2ccc3ccccc3c2[N+](=O)[O-])cc1	10	71	7	35*	52	CCHF vOTU inh-2=14
SMILES	SSB-PriA inh	Sa RN4220 lethal	Mtb hypoxia inh	CCHF vOTU inh-1	ugtP null kill	others
CCC(Sc1nc2ccsc2c(=O)n1Cc1ccc(C(=O)O)cc1)C(=O)Nc1ccc(C)c(Cl)c1 (centres undefined)	9	10	-3	31*	-6	CCHF vOTU inh-2=8
CCC(=O)N(CCC(c1ccccc1)c1ccco1)Cc1cccs1 (centres undefined)	-6	-1	6	34*	17	CCHF vOTU inh-2=-10
Cc1ccc(NC2=CC(=O)C(=O)c3ccccc32)c(C)c1	19	12	11	2	0
CC(C)C[C@H](NC(=O)c1[nH]cnc1C(=O)N[C@@H](C)C(=O)OCc1ccccc1)C(=O)OC(C)(C)C	1	nt	nt	30*	nt	CCHF vOTU inh-2=15
CCOC(=O)c1c(C)[nH]c(C(=O)NC2CCSc3ccccc32)c1C (centres undefined)	25	nt	nt	nt	nt
O=S(=O)(Nc1cc(Sc2ncn[nH]2)c(O)c2ccccc12)c1ccccc1	14	17	-7	105*	-10	CCHF vOTU inh-2=97*
CC(C)Cn1c(N)c(C(=O)COC(=O)c2ccc(Cl)cc2)c(=O)n(C)c1=O	-4	-7	8	16	1
CC(=O)NCC(=O)OC(C)C(=O)Nc1ccc(C(C)=O)cc1 (centres undefined)	0	5	1	38*	9	CCHF vOTU inh-2=-20
CCOC(=O)C1=C(CC)Nc2ccccc2N/C1=N\S(=O)(=O)c1ccc(C(=O)OCC)cc1	nt	8	-2	30*	-9	CCHF vOTU inh-2=6
COc1cc(/C=N\Nc2oc(C)nc2C#N)cc(Br)c1O	-2	nt	nt	nt	nt
C[C@@H]1CN(c2ccc(N3CCN(C(=O)OC(C)(C)C)C[C@@H]3C)cc2C#N)C[C@H](C)O1	nt	nt	nt	41*	nt	CCHF vOTU inh-2=-3
O=[N+]([O-])c1ccc(-n2cnc3ccccc32)c([N+](=O)[O-])c1	-13	57	42*	-12	32
O=C1C(Cl)=C(NCCc2ccccc2)C(=O)c2ccccc21	31	37	14	83*	13	CCHF vOTU inh-2=33*
Cc1ccc(NC(=O)C(=O)NCCC(c2ccccc2)c2ccccc2)cc1Cl	-9	nt	nt	nt	nt
NC(=O)c1cc[n+](CC2=C(C(=O)O)N3C(=O)[C@@H](NC(=O)C(c4ccccc4)S(=O)(=O)[O-])[C@H]3SC2)cc1 (some centres undefined)	-13	nt	nt	nt	nt
CCCCCCCCN1C(=O)[C@H](CC(=O)N2CCN(C(=O)C3CC3)CC2)C[C@@]2(C(=O)OC)CC(C)(C)CC=C12	nt	nt	nt	31*	nt	CCHF vOTU inh-2=19
CCCCCCCCNS(=O)(=O)/C=C/c1ccccc1CNC(=O)OC(C)(C)C	nt	nt	nt	36*	nt	CCHF vOTU inh-2=16
CCOC(=O)c1sc2nc3c(SCCC#N)cc(C(=O)c4cc(F)ccc4O)cn3c(=O)c2c1C	-6	4	3	3	-15
COc1ccc(CNS(=O)(=O)CCNC(=O)c2ccc(OC)cc2)cc1	-7	7	-9	31*	2	CCHF vOTU inh-2=-14
Cc1c(Cl)cnc(NC(=O)COC(=O)c2ccc([N+](=O)[O-])s2)c1Cl	-7	12	10	74*	-4	CCHF vOTU inh-2=74*
COc1cc(OC)c(NCCC(=O)c2cccs2)cc1Cl	90	nt	nt	nt	nt
O=[N+]([O-])c1cc(O)c2ncccc2c1	84*	45	6	35*	19	CCHF vOTU inh-2=52*
COc1ccc(-c2nn(-c3ccccc3)cc2C=NNc2ccc(S(N)(=O)=O)cc2[N+](=O)[O-])cc1OC	-5	5	12	nt	-1
CC1=NN(c2ccccc2)C(=O)/C1=C\c1ccc(Br)s1	11	3	3	18	13
Cc1cc2ncccn2n1	1	nt	nt	nt	nt
SMILES	SSB-PriA inh	Sa RN4220 lethal	Mtb hypoxia inh	CCHF vOTU inh-1	ugtP null kill	others
Cc1c(C)n(Cc2ccc(-c3ccccc3C(=O)O)cc2)c2ccc(C(=O)N[C@@H](C)c3ccc(Br)cc3)cc12	nt	nt	nt	33*	nt	CCHF vOTU inh-2=3
CCc1ccccc1NC(=O)CSc1nnc(-c2ccccn2)n1Cc1ccco1	54*	nt	nt	nt	nt
CC(C)(C)c1ccc(C=NNC(=S)NCc2ccccc2)cc1	3	9	-2	nt	21
Cc1nnc(N/N=C/c2ccc(Br)cc2)n1N	nt	nt	nt	94*	nt	CCHF vOTU inh-2=-13
CCOC(=O)C1CCCN(C2=C(NS(=O)(=O)c3ccc(Br)cc3)C(=O)c3ccccc3C2=O)C1 (centres undefined)	6	39	-8	76*	-3	CCHF vOTU inh-2=13
COC(=O)c1sccc1S(=O)(=O)NCC#CCOc1ccc2c(c1)OCO2	10	nt	nt	nt	nt
